The test system of assay [1] is Plasmodium falciparum Sir2 (PF13_0152, Sir2A). As to the kind of experiment: Plasmodium falciparum Sir2A binding compounds – biochemical, small-molecule microarray, 635 nm fluorescence, primary screen (AID 1098).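 Further: score merges spot fluorescence intensity with its signal-to-noise ratio.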 To be noted: fluorescence 635 nm, higher = more signal.
The nature of assay [2]: probe aDKK1 binding to arrayed compounds – biochemical, biotinylated probe, 635/667 nm fluorescence, primary screen (AID 1099).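 Further: score merges 667nm spot fluorescence with signal to noise across triplicate slides.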 To be noted: small-molecule microarray, higher = more signal.
A short description of assay [3]: probe aCHRDL2 binding to arrayed compounds – biochemical, biotinylated probe, 635/667 nm fluorescence, primary screen (AID 1100). As to conditions: small-molecule microarray, higher = more signal.
A short description of assay [4]: change in splice reporter luminescence, either direction, cell-based, HEK293, spliceosome inhibition project, primary screen (AID 1101).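 Further: HEK293 cells carrying a splicing-competent luciferase reporter gene; test concentration not given here.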 As to conditions: HEK293 splicing luciferase reporter, 24 h, higher = more signal, called active from +8 up or from −8 down. A general note: Reporter assays use an easily measured gene product as a stand-in for the process of interest.

Assay [5] has as its target Fibroblast growth factor 10 (Homo sapiens) (UniProt O15520). As to the kind of experiment: compounds binding fibroblast growth factor 10 – biochemical, small-molecule microarray, 635 nm fluorescence, primary screen (AID 1102). As to conditions: FGF10 binding, fluorescence 635 nm, higher = more signal.
The test system of assay [6] is glycogen synthase kinase-3 (GSK3A per assay name; protocol says GSK3B). In words: compounds binding glycogen synthase kinase-3 – biochemical, small-molecule microarray, 635 nm fluorescence, GSK3A, primary screen (AID 1103). Further: the record names both GSK3A and GSK3B. To be noted: fluorescence 635 nm, higher = more signal.
Assay [7] addresses Epidermal growth factor receptor (Homo sapiens) (UniProt P00533). As to the kind of experiment: compounds binding epidermal growth factor receptor – biochemical, small-molecule microarray, 635 nm fluorescence, primary screen (AID 1104).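 Further: score merges 667 nm emission intensity with spot signal to noise over triplicate slides.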 To be noted: EGFR binding, higher = more signal.
Assay [8] concerns the target Follistatin-related protein 3 (Homo sapiens) (UniProt O95633). As to the kind of experiment: compounds binding follistatin-related protein 3 – biochemical, small-molecule microarray, 635 nm fluorescence, primary screen (AID 1105).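 Further: score merges emission near 667 nm and signal to noise per printed spot across three slides.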 To be noted: FSTL3 binding, higher = more signal.
Assay [9] concerns the target Dickkopf-related protein 1 (Homo sapiens) (UniProt O94907). In words: small molecules binding DKK1 protein – biochemical, small-molecule microarray, 635 nm fluorescence scan, primary screen (AID 1106).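 Further: score merges emission near 667 nm with signal to noise over three replicate slides.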 To be noted: higher = more signal.
Assay [10] has as its system Inhibin beta A chain (activin A). In words: small molecules binding activin A – biochemical, small-molecule microarray, 635 nm fluorescence scan, primary screen (AID 1107).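 Further: mouse activin A protein probed at 4.33 µg/mL on printed slides; score merges bound-protein fluorescence near 667 nm with spot signal-to-noise.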 To be noted: INHBA, higher = more signal.
Assay [11] deals with Human papillomavirus type 1a protein E7 (residues 44-93). In words: small molecules binding HPV E7 44-93 – biochemical, small-molecule microarray, residues 44-93, 635 nm fluorescence, primary screen (AID 1108).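 Further: E7 fragment applied at 1 µg/mL in TBST for 1 h at 4 C; score combines spot fluorescence with its signal to noise ratio.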 As to conditions: fluorescence 635 nm, higher = more signal.
The nature of assay [12]: hepatitis C replication reporter changes, two-sided – Huh7 cells, luciferase reporter, HCV replication inhibitor project, primary screen (AID 1109).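 Further: huh7 hepatoma cells harbouring a luciferase neomycin HCV replicon reporter; luciferase luminescence as measure of HCV replicon replication; test concentration not given here.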 To be noted: Huh7 HCV replicon luciferase reporter, 48 h; higher = more signal.
Assay [13] addresses Left-right determination factor 2 (Homo sapiens) (UniProt O00292). In words: small molecules binding LEFTY2 protein – biochemical, small-molecule microarray, 635 nm fluorescence scan, primary screen (AID 1110). As to conditions: higher = more signal.
The target of assay [14] is Calmodulin-1 (Homo sapiens) (UniProt P0DP23). As to the kind of experiment: small molecules binding calmodulin-1 with EGTA – biochemical, small-molecule microarray, Cy5-labelled CALM1, profiling panel (AID 1111).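 Further: labelled calmodulin applied in Tris saline Tween buffer holding calcium plus EGTA and DTT.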 As to conditions: Cy5-CALM1 binding fluorescence, higher = more signal.
For assay [15] the target is unchanged. As to the kind of experiment: small molecules binding Ca-loaded calmodulin-1 – biochemical, small-molecule microarray, Cy5-labelled CALM1, plus calcium, artefact control for SMM control-protein annotation, profiling panel (AID 1112).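 Further: score merges spot fluorescence with signal to noise from triplicate slides.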 To be noted: Cy5-CALM1 binding fluorescence, higher = more signal.
Assay [16] in a line: probe aWnt5a binding to arrayed compounds – biochemical, biotinylated probe, 635/667 nm fluorescence, primary screen (AID 1113).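 Further: score merges 667 nm fluorescence intensity with signal-to-noise per printed feature.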 To be noted: small-molecule microarray, higher = more signal.
Assay [17] can be described thus: probe aShh binding to arrayed compounds – biochemical, biotinylated probe, 635/667 nm fluorescence, primary screen (AID 1114).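 Further: probe is biotin-labelled aShh protein from a stem cell growth factor screen; measures binding of labelled protein to compounds printed on the slide; score merges feature fluorescence at 667 nm with signal-to-noise.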 As to conditions: small-molecule microarray, higher = more signal.
The nature of assay [18]: probe aNog binding to arrayed compounds – biochemical, biotinylated probe, 635/667 nm fluorescence, primary screen (AID 1115).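 Further: probe is biotinylated aNog protein used at 0.15 µg/mL for 1 h at 4 C; z-score combines 667 nm fluorescence of each spot with its signal to noise.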 To be noted: small-molecule microarray, higher = more signal.
The target in assay [19] is Torsin-1A-interacting protein 1 (Homo sapiens) (UniProt Q5JTV8). In words: compound microarray binding of lysate hLAP1 – cell lysate, small-molecule microarray, COS7 lysate, 635/667 nm fluorescence, primary screen (AID 1116). As to conditions: 635 nm fluorescence, higher = more signal.
The target of assay [20] is Alpha-bungarotoxin (Bungarus multicinctus) (UniProt P60615). As to the kind of experiment: compounds binding labelled alpha-BTX control protein – biochemical, small-molecule microarray, Alexa647 label, 635/667 nm fluorescence, artefact control for SMM control protein annotation, profiling panel (AID 1117). As to conditions: alpha-BTX-A647 binding fluorescence, higher = more signal.

Calls of active or inactive are those of the source.

Sequence of Dickkopf-related protein 1 (Homo sapiens) (O94907 whole entry, looked up): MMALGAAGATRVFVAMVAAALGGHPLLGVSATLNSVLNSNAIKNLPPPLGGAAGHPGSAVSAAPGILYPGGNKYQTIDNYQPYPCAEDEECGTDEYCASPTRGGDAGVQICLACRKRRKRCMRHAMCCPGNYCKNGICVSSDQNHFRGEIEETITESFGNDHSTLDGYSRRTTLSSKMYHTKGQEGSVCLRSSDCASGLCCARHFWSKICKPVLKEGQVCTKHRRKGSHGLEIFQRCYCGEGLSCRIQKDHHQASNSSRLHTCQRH
Sequence of Torsin-1A-interacting protein 1 (Homo sapiens) (Q5JTV8 whole entry, looked up): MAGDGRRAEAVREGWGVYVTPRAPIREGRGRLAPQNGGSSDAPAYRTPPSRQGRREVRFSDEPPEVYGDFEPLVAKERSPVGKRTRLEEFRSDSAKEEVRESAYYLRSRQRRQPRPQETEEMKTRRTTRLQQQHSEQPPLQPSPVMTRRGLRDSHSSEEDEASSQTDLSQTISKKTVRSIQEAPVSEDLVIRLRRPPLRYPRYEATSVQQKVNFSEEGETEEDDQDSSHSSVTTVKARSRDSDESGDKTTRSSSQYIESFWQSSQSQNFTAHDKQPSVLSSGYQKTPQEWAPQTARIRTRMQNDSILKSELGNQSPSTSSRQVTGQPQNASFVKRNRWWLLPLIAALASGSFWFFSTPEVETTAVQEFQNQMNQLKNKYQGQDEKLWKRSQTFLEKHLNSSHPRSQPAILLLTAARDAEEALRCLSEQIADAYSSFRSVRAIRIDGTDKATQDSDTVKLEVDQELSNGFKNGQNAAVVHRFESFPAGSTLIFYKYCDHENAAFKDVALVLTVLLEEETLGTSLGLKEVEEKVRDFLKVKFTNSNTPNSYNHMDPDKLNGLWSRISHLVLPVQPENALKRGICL
Sequence of Fibroblast growth factor 10 (Homo sapiens) (O15520 whole entry, looked up): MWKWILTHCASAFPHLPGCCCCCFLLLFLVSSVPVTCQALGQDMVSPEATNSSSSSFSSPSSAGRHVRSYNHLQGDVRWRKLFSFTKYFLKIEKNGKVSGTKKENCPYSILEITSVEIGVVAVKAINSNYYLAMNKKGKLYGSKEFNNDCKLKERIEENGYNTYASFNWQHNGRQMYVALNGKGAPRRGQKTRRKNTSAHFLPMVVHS
Sequence of Epidermal growth factor receptor (Homo sapiens) (P00533 whole entry, looked up): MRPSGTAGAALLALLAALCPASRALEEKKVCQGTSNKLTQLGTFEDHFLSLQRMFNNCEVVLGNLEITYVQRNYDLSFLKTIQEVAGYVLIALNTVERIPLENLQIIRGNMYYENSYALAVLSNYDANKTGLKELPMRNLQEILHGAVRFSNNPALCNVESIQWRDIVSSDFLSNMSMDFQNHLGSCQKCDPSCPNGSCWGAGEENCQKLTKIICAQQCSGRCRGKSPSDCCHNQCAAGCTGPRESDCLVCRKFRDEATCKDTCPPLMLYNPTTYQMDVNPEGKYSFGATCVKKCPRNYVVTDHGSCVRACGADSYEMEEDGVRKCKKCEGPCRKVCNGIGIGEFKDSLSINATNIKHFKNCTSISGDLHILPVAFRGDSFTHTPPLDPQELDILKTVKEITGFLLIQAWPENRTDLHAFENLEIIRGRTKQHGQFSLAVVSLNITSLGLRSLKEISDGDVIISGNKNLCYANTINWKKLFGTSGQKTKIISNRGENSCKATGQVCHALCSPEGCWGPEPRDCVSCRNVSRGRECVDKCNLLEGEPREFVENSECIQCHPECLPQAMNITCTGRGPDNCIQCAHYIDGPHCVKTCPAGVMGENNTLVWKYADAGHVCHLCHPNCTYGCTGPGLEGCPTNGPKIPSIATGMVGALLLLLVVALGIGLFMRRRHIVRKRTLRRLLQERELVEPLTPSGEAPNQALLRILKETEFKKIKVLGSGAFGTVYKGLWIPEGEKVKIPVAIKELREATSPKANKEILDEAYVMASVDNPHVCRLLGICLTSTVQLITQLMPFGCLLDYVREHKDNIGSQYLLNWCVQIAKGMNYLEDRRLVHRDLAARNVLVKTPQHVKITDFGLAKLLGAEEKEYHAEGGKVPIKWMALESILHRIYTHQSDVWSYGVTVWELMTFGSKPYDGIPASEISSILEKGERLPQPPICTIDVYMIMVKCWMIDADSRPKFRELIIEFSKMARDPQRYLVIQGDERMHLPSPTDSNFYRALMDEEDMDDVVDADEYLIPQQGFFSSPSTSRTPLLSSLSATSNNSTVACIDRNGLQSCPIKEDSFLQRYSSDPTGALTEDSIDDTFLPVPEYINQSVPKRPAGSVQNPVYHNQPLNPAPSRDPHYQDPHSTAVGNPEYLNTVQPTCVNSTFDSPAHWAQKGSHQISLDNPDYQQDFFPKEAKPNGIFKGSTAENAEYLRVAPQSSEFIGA
Sequence of Left-right determination factor 2 (Homo sapiens) (O00292 whole entry, looked up): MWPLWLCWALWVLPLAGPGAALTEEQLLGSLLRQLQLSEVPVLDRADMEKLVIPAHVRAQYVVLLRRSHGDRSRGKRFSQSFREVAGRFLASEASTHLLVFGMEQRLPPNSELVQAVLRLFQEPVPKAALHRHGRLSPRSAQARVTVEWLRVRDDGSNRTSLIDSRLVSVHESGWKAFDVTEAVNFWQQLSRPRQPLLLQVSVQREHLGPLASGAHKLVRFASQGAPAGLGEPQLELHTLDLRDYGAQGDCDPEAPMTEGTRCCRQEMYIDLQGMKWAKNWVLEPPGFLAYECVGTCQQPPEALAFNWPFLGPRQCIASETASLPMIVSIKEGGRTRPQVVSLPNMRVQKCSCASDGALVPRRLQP
Sequence of Alpha-bungarotoxin (Bungarus multicinctus) (P60615 whole entry, looked up): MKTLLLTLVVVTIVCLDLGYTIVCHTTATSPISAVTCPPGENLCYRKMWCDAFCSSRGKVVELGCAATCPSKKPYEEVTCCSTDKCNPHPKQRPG
Sequence of Follistatin-related protein 3 (Homo sapiens) (O95633 whole entry, looked up): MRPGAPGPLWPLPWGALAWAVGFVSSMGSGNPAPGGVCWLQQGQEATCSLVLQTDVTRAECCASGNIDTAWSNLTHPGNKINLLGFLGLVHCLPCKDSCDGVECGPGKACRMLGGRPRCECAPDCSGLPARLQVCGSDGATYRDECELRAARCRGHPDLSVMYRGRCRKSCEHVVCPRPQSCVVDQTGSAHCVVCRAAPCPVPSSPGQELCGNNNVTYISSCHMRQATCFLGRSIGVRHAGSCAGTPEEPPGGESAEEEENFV

Turning to `O=C1[C@H]2[C@H]3[C@H](O)[C@H](O)CC(=NOCc4ccccc4)[C@@H]3CC[C@H]2C(=O)N1C1CCCCC1`, the composite z-score in assay [1] is 0.991; in [2] it was -0.28; in [3] it was 0.218; in assay [5], -0.069; in assay [6], -0.0273; in [7] it was 0.0374. The composite z-score in [8] is -0.0832; in assay [9] it was -0.484; in assay [10], -0.28; in [11], 0.422; in [13], -0.102; in assay [14], -0.161. Besides, the composite z-score in assay [15] is -0.408; in assay [16], -0.206; in assay [17], -0.265; in assay [18], -0.169; in assay [19] it was 0.467; in assay [20], -0.0059. Also, the z-score in [4] was 0.568 (inactive); in assay [12], -1.11.

Take `C=C(/C(=C/C[C@H](OC(C)=O)c1ccc(OCCO)cc1)c1cnc2ccccc2c1)C(C)C`: the composite z-score in [1] is 0.659; in [2], -0.523; in assay [3] it was -0.611; in [5], 1.49; in assay [6] it was 0.939; in assay [7], 0.333. The composite z-score is 1.48 in [8]; 0.658 in assay [9]; 1.64 in assay [10]; 1.41 in [11]; 1.06 in assay [13]; 0.295 in assay [14]. Also, the composite z-score in assay [15] is -0.184; in assay [16], 0.117; in assay [17], -0.0917; in assay [18], -0.243; in assay [19] it was 0.782; in [20] it was 0.911. For the same molecule, the values for the z-score in [4] and in [12] were -0.494 (inactive) and -1.38, respectively.

Take `O=C1C2C=CC(C(O)c3ccc([N+](=O)[O-])cc3)N(Nc3ccc([N+](=O)[O-])cc3)C2C(=O)N1c1ccccc1` (stereo not given): the composite z-score in assay [1] came to 0.867; in assay [2] it was 0.969; in assay [3], 0.539; in assay [5], 0.818; in [6] it was 1.29; in assay [7] it was 0.301. In addition, the composite z-score is 0.255 in assay [8]; -0.12 in assay [9]; 0.69 in assay [10]; 1.47 in assay [11]; 0.179 in assay [13]; 2.01 in assay [14]. In addition, the composite z-score is 0.757 in assay [15]; 0.152 in assay [16]; 0.0796 in assay [17]; 0.0473 in [18]; 1.3 in assay [19]; 2.8 in assay [20]. Besides, the z-score in assay [4] was -0.291 (inactive); in assay [12] it was -0.74.

Turning to `COC(=O)[C@@]1(Cc2ccccc2)[C@H]2c3cc(C(=O)N4CCCC4)n(Cc4ccccn4)c3C[C@H]2CN1C(=O)c1ccccc1`, the composite z-score came to 1.54 in [1]; 1.52 in assay [2]; 1.31 in assay [3]; 1.37 in [5]; 1.3 in assay [6]; 0.204 in assay [7]. Further, the composite z-score in assay [8] is 1.41; in [9] it was 0.166; in assay [10], 0.456; in assay [11], 1.5; in assay [13] it was 0.0043; in [14], 1.45. For the same molecule, the composite z-score in assay [15] stood at 0.053; in [16], 0.752; in assay [17], 0.894; in [18], 2.25; in [19] it was 2.42; in [20], 0.914. The z-score was -2.15 (inactive) in [4] and -1.24 in assay [12].

On to `CCCCCN1CC=CC23O[C@@H]4C=CCOC(=O)[C@@H]4[C@H]2C(=O)N(C(CO)C(C)C)[C@@H]3C1=O` (stereo not given in full), for which the composite z-score in assay [1] is 0.745; in assay [2], -0.183; in [3], 0.0134; in [5], -0.512; in assay [6], -0.786; in assay [7] it was -1.07. For the same molecule, the composite z-score in assay [8] is -0.472; in assay [9] it was -0.426; in assay [10], 0.712; in [11] it was -0.516; in [13], -0.518; in assay [14], -0.385. Also, the composite z-score in assay [15] was -1.07; in assay [16], -0.176; in assay [17], -0.276; in assay [18] it was -0.254; in [19], -0.0843; in [20], -0.257. Moreover, the z-score in assay [4] is 0.253 (inactive); in assay [12], 0.245.

The values above are taken from PubChem BioAssay.
